From PubChem BioAssay (NCATS)
Inconclusive results are not listed. Activity calls are given as the source filed them. Calls come from the whole dose curve; as a rule, active = well fitted inhibition curve with a large enough effect; inconclusive = small, poorly fitted or top-dose-only effect; inactive = flat fitted curve, though single readings scatter.

Assay: P-glycoprotein substrates identified in KB-8-5-11 adenocarcinoma cell line, qHTS therapeutic library screen (AID 1346987); note: nearly all actives have a fitted effect of over 65% in size
Conditions: KB-8-5-11 (P-gp overexpressing) viability, CellTiter-Glo, 72 h; series mostly up to 44.5 µM; activity change, negative = cytotoxicity: at the top concentration
How it was run: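 In this qHTS, P-gp-rich KB-8-5-11 cells received library compounds across a concentration range. Viability was quantified by luminescence after 72 h at 37 degree C.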
% is set by controls: 0 for no effect and ±100 for the full control effect; potency is the fitted concentration of half-maximal effect.

Row | Structure (SMILES) | activity change, negative = cytotoxicity | Potency | outcome
1 | C/C=C(\C)C(=O)OC1C(C)OC(OC2C(C)OC(OC3CCC4(C)C(=CCC5C4CCC4(C)C(C(C)OC6OC(COC7OC(CO)C(O)C(O)C7O)C(O)C(O)C6O)CCC54O)C3)CC2OC)C(O)C1OC (stereo not drawn) | 7.92% [at 9.29 µM] (inactive) | – | –
2 | Clc1ccc(N2C[C@H]3CC[C@@H](C2)N3)nn1 | 9.18% (inactive) | – | –
3 | COC1CC(OC2CCC3(C=O)C(CCC4C3CCC3(C)C(C5=CC(=O)OC5)CCC43O)C2)OC(C)C1OC1OC(CO)C(O)C(O)C1O (stereo not drawn) | – | 172 nM (active) | –
4 | CC(C)(O)[C@H]1O[C@H]2CC[C@@]3(C)[C@@](O)(CC[C@H]4Cc5c([nH]c6ccccc56)[C@@]43C)C2=CC1=O | -6.52% [at 17.3 µM] (inactive) | – | –
5 | OC1(c2ccc(Cl)cc2)c2ccccc2C2=NCCN21 (stereo not drawn) | -4.41% (inactive) | – | –
6 | C[C@@]12C[C@@H](c3ccoc3)OC(=O)C1CC[C@]1(C)[C@H]2[C@H]2C=C[C@]1(O)C(=O)O2 (stereo partly drawn) | 8.91% (inactive) | – | –
7 | CCN1C[C@]2(OC(=O)c3ccccc3NC(C)=O)CC[C@H](OC)[C@@]34[C@@H]2C[C@@H]([C@@H]13)[C@@]1(O)C[C@H](OC)[C@H]2C[C@@H]4[C@]1(O)[C@H]2OC | 5.02% (inactive) | – | –
8 | CN1CCCC1CCOC(c1cc2nccc(C(=O)O)c2[nH]1)c1ccccc1Cl (stereo not drawn) | – | – | inactive
9 | CN1C(=O)c2ccccc2NC(=O)C1Cc1ccccc1 (stereo not drawn) | 2.5% (inactive) | – | –
10 | COC1CC(OC2CCC3(C)C(=CCC4C3CCC3(C)C(C(C)OC5OC(COC6OC(CO)C(O)C(O)C6O)C(O)C(O)C5O)CCC43O)C2)OC(C)C1OC1OC(C)C(O)C(OC)C1O (stereo not drawn) | – | – | inactive [at 9.29 µM]
11 | CC[C@H]1CN2CC[C@H]1C[C@H]2[C@H](O)c1ccnc2ccc(OC)cc12 | -7.42% (inactive) | – | –
12 | CCC(C)(OC(C)=O)C(=O)O[C@H]1[C@H](OC(C)=O)C[C@@H]2[C@@](C)([C@@H]3C[C@H]4C=CO[C@H]4O3)[C@H](C)C[C@H](OC(C)=O)[C@@]2(COC(C)=O)[C@@]12CO2 (stereo partly drawn) | 2.17% [at 17.3 µM] (inactive) | – | –
13 | COC(=O)N1CCN(C(=O)Cc2ccc(Cl)c(Cl)c2)[C@@H](CN2CCCC2)C1 | -10.6% (inactive) | – | –
